A short description of assay [1]: qHTS assay to identify small molecule antagonists of the estrogen related receptor (ERR) signaling pathway - cell viability counter screen (AID 1224818; active = well fitted curve in the direction sought with a large enough effect in the repeat runs; an effect the other way counts as inactive or inconclusive;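 also: viability measured after 17.5 h of compound exposure; % is scaled to controls: 0 for no effect and ±100 for the full control effect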). Put shortly:
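Cells carrying the ERR pathway reporter were seeded and incubated for 6 hours before compound addition. After a 17.5-hour exposure at 37 C, live-cell protease activity was measured by CellTiter-Fluor fluorescence following 30 minutes of incubation.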

Assay [2] can be described thus: qHTS assay to identify small molecule agonists of the estrogen related receptor (ERR) signaling pathway (AID 1224820; active = well fitted curve in the direction sought with a large enough effect in the repeat runs; an effect the other way counts as inactive or inconclusive; also: % is scaled to controls: 0 for no effect and ±100 for the full control effect). The procedure, abridged: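 Quantitative HTS of the LOPAC library used NTP ERR reporter cells treated 18 h at 37 C. Signal is luminescence after One-Glo addition and a 30 min room-temperature incubation.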
The test system of assay [3] is estrogen-related receptor alpha (ERRalpha) with PGC-1alpha coactivator, human. The assay is described as follows: qHTS assay to identify small molecule antagonists of the estrogen related receptor signaling pathway with the pleiotropic PPARgamma coactivator (PGC) (AID 1224821). Also: nearly all actives have a fitted effect of over 50% in size. Also: potency is read from the fitted curve at half-maximal effect. Put shortly: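 Quantitative HTS for antagonism: PGC/ERR cells received compounds after 6 h attachment and were incubated 18 h at 37 C, with luminescence (One-Glo) as the endpoint.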

Assay [4] can be described thus: qHTS assay to identify small molecule antagonists of the estrogen related receptor signaling pathway with the pleiotropic PPARgamma coactivator (PGC) cell viability counter screen (AID 1224822; active = well fitted curve in the direction sought with a large enough effect in the repeat runs; an effect the other way counts as inactive or inconclusive; also: potency is read from the fitted curve at half-maximal effect). Put shortly: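 Seed PGC/ERR cells (2,000/well); incubate 6 h at 37 C/5% CO2; pin-transfer compounds in DMSO; incubate 17.5 h at 37 C; add CellTiter-Fluor; after 30 min read fluorescence.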

Assay [5] can be described thus: qHTS assay to identify small molecule agonists of the estrogen related receptor signaling pathway with the pleiotropic PPARgamma coactivator (PGC) (AID 1224823; active = well fitted curve in the direction sought with a large enough effect in the repeat runs; an effect the other way counts as inactive or inconclusive; also: % is scaled to controls: 0 for no effect and ±100 for the full control effect). The procedure, abridged: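 Cell-based luciferase assay in the NTP-supplied PGC/ERR line, 2,000 cells/well; 18 h compound exposure at 37 C, luminescence after One-Glo.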
Assay [6] is described as follows: qHTS assay for small molecule agonists of the p53 signaling pathway (AID 651631). Also: potency is read from the fitted curve at half-maximal effect; nearly all actives have a fitted effect of over 15% in size. Put shortly:
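HCT-116 p53RE-bla reporter line, 16 h compound treatment at 37 °C, then fluorescence after 2 h with B/G FRET substrate.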

Assay [7] is described as follows: qHTS assay to identify small molecule agonists of the estrogen related receptor signaling pathway with the pleiotropic PPARgamma coactivator (PGC) from Tox21 10K library (AID 1224842; active = well fitted curve in the direction sought with a large enough effect in the repeat runs; an effect the other way counts as inactive or inconclusive; also: nearly all actives have a fitted effect of over 15% in size; also: potency is read from the fitted curve at half-maximal effect). Put shortly: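 Luminescence from One-Glo (30 min, room temperature) measured after PGC/ERR cells had 18 h at 37 C with pinned compound (23 nL in DMSO). Cells had been seeded at 2,000 per well and pre-incubated 6 h.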

Assay [8] in a line: qHTS assay to identify small molecule agonists of the estrogen related receptor (ERR) signaling pathway from Tox21 library (AID 1224849). Also: % is scaled to controls: 0 for no effect and ±100 for the full control effect; nearly all actives have a fitted effect of over 15% in size. As to conditions: ERR reporter cell line, ONE-Glo luciferase, 18 h; at 92.4 µM (top of the series) unless noted. Put shortly:
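Agonist signal is luciferase luminescence from an ERR reporter cell line treated 18 h at 37 C with DMSO-dissolved compounds, read 30 min after ONE-Glo addition at room temperature.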

Assay [9] is described as follows: Caspase-3/7 induction in HepG2 cells by small molecules, qHTS assay (AID 1346978; active = well fitted curve in the direction sought with a large enough effect in the repeat runs; an effect the other way counts as inactive or inconclusive; also: % is scaled to controls: 0 for no effect and ±100 for the full control effect; nearly all actives have a fitted effect of over 15% in size). Put shortly:
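Caspase-3/7 induction was measured by Caspase-Glo 3/7 luminescence (30 min, room temperature) after a 17 hr compound exposure of wild-type HepG2 cells seeded at 2,000 per well and pre-incubated 5 hr.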

In assay [10] the target is Acetylcholinesterase (Homo sapiens) (UniProt P22303). The assay is described as follows: Acetylcholinesterase (AChE) small molecule antagonists: colormetric cell-based qHTS assay (AID 1347395). Also: % is scaled to controls: 0 for no effect and ±100 for the full control effect; nearly all actives have a fitted effect of over 30% in size. Put shortly: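 Endogenous AChE of human neuroblastoma SH-SY5Y cells was measured with an Ellman-type DTNB/acetylthiocholine mix. Compound pretreatment lasted 30 min at 37 C; substrate reaction ran 90 min at 37 C.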

Assay [11] has the same target. The assay is described as follows: Acetylcholinesterase (AChE) small molecule antagonists: enzyme-based qHTS assay (AID 1347397). Also: % is scaled to controls: 0 for no effect and ±100 for the full control effect; nearly all actives have a fitted effect of over 55% in size. Conditions: Potency: AChE enzyme activity inhibition; outcome: AChE enzyme activity inhibition. The procedure, abridged:
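Absorbance-based detection of thiocholine with DTNB served as the read-out. Recombinant human AChE was exposed to compound for 30 min at RT before a 10 min RT incubation with acetylthiocholine.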

Assay [12] has the same target. Briefly: Acetylcholinesterase (AChE) small molecule antagonists: fluorescence cell-based qHTS assay (AID 1347398). Also: % is scaled to controls: 0 for no effect and ±100 for the full control effect; nearly all actives have a fitted effect of over 50% in size. As to conditions: Potency: AChE activity; outcome: AChE activity. The procedure, abridged: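 Fluorimetric cell-based assay: intact SH-SY5Y cells, 30 min compound preincubation at 37 C, acetylthiocholine substrate with thiol probe Thiolite Green, 40 min RT development, fluorescence 490/520 nm.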

The target is the same in assay [13]. The assay is described as follows: Acetylcholinesterase (AChE) small molecule antagonists: enzyme-based qHTS assay with human liver microsomes (AID 1347399). Also: % is scaled to controls: 0 for no effect and ±100 for the full control effect; nearly all actives have a fitted effect of over 60% in size. As to conditions: Potency: qHTS inhibition; outcome: qHTS inhibition. Put shortly: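 Recombinant human AChE (50 mU/mL in the enzyme mix) and human liver microsomes (0.25 mg/mL final) were preincubated with compound and NADPH (0.25 mg/mL final) for 30 min at 37 C. Acetylthiocholine/DTNB was then added; thiocholine was read colorimetrically after 10 min at room temperature.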

A further assay deals with Aromatase (Homo sapiens) (UniProt P11511). The assay is described as follows: qHTS assay to identify aromatase inhibitors (AID 743083; active = well fitted curve in the direction sought with a large enough effect in the repeat runs; an effect the other way counts as inactive or inconclusive; also: % is scaled to controls: 0 for no effect and ±100 for the full control effect; nearly all actives have a fitted effect of over 55% in size).
A short description of assay [14]: qHTS assay to identify small molecule agonists of H2AX (AID 1224845; active = well fitted activation curve with a large enough effect in the signal ratio in the repeat runs, not every such curve was filed as active; the % refers to the signal ratio; also: % is scaled to controls: 0 for no effect and ±100 for the full control effect). Put shortly: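 Phospho-H2AX Ser139 measured by HTRF (ex 320 nm; em 665 and 620 nm) after 24 hr antibody incubation. Compounds, 15 concentrations, 0.76% DMSO, were applied to CHO-K1 cells for 3hr at 37C before lysis.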
The nature of assay [15]: qHTS assay to identify small molecule antagonists of the estrogen related receptor (ERR) signaling pathway (AID 1224819; active = well fitted curve in the direction sought with a large enough effect in the repeat runs; an effect the other way counts as inactive or inconclusive; also: potency is read from the fitted curve at half-maximal effect; nearly all actives have a fitted effect of over 50% in size). The procedure, abridged: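 Compounds dissolved in DMSO were pin-transferred onto ERR cells that had been plated 6 h earlier, and cells were then incubated 18 h at 37 C; signal was luciferase luminescence via One-Glo.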
In assay [16] the target is Nuclear receptor subfamily 1 group I member 3 (Homo sapiens) (UniProt Q14994). The assay is described as follows: qHTS assay to identify small molecule agonists of the constitutive androstane receptor (CAR) signaling pathway (AID 1224839; active = well fitted curve in the direction sought with a large enough effect in the repeat runs; an effect the other way counts as inactive or inconclusive). The procedure, abridged: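 A 15-concentration quantitative screen uses HepG2 cells co-transfected stably with human CAR and CYP2B6-2.2kb reporter. Treatment lasts 24 h with 0.75 uM PK11195 final present; ONE-Glo luminescence is the signal.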

Assay [17] is described as follows: qHTS assay to identify small molecule antagonists of the estrogen related receptor (ERR) signaling pathway from Tox21 library - cell viability counter screen (AID 1224834; active = well fitted curve in the direction sought with a large enough effect in the repeat runs; an effect the other way counts as inactive or inconclusive; also: % is scaled to controls: 0 for no effect and ±100 for the full control effect; nearly all actives have a fitted effect of over 30% in size). The procedure, abridged:
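Cytotoxicity of test substances is gauged in the same ERR cells used for the antagonist screen, after 17.5 h of compound treatment at 37 C, by CellTiter-Fluor fluorescence measured after 30 min.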

Assay [18] can be described thus: qHTS assay to identify small molecule antagonists of the estrogen related receptor signaling pathway with the pleiotropic PPARgamma coactivator (PGC) from Tox21 10K library - cell viability counter screen (AID 1224840; active = well fitted cell-killing curve with a large enough effect in the repeat runs, not every such curve was filed as active; also: % is scaled to controls: 0 for no effect and ±100 for the full control effect; nearly all actives have a fitted effect of over 40% in size). The procedure, abridged:
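Step one, plate 2,000 PGC/ERR cells per well; step two, incubate 6 h at 37 C/5% CO2; step three, pin-transfer compounds; step four, incubate 17.5 h; step five, add CellTiter-Fluor and read fluorescence after 30 min.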

Unmarked numbers belong to inactive results. Results filed as inconclusive are left out. Activity calls are given as the source filed them. Unless noted, calls follow the shape of the full dose curve.

Acetylcholinesterase (Homo sapiens), sequence (P22303 whole entry, looked up): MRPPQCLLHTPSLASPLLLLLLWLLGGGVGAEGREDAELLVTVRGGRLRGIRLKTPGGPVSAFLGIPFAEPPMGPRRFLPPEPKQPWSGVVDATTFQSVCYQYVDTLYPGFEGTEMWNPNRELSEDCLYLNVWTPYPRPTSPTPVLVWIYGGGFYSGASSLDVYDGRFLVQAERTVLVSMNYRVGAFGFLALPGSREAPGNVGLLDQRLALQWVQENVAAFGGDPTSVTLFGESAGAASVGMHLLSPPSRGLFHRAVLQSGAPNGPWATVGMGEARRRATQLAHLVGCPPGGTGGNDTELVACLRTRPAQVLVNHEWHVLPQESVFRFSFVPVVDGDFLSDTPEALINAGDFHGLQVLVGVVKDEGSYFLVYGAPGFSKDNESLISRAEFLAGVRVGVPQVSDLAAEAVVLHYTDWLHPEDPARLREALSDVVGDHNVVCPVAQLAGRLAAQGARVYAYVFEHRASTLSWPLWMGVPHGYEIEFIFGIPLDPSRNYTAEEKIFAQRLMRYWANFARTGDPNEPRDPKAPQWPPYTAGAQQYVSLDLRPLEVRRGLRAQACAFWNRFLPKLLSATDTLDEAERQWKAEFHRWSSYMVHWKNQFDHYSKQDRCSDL
Aromatase (Homo sapiens), sequence (P11511 whole entry, looked up): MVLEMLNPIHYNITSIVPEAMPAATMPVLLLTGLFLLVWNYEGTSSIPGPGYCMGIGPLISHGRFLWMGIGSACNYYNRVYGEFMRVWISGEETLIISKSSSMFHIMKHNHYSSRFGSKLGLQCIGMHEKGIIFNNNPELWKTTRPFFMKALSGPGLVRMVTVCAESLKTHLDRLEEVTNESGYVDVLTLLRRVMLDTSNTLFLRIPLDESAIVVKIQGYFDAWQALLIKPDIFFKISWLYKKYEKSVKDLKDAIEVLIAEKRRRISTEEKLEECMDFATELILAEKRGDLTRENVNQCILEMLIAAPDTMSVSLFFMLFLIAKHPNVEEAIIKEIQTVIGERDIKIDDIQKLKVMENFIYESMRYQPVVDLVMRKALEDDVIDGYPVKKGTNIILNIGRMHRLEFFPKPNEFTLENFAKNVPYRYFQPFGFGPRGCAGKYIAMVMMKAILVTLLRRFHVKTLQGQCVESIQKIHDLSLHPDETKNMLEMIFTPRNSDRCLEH
Nuclear receptor subfamily 1 group I member 3 (Homo sapiens), sequence (Q14994 whole entry, looked up): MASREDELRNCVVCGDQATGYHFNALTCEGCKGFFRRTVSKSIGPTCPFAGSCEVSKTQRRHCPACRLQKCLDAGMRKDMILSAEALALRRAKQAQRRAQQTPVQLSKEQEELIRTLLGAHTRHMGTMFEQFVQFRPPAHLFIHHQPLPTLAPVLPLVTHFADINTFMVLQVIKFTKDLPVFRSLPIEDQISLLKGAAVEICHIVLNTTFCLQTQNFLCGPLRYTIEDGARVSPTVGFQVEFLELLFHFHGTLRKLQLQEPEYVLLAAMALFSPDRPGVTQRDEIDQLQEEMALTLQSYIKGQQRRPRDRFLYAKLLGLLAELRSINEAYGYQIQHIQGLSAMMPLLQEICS

Regarding `CN(N=O)c1ccc(O)c(O)c1`, the Potency result in [1], in assay [2], in [3], in [4] and in [5] was “inactive” each time.
Turning to `O=Nc1ccc(Nc2ccccc2)cc1`, the Potency in [6] is 61.1 µM (active); in [7], 9.74 µM (active). The activity change, positive = activation in [8] is -79.9% (active). In addition, the Potency entry in assay [9], in [10], in assay [11], in assay [12] and in assay [13] was “inactive” in each case.
`N#CC1(O)CCCCC1`: the Potency result (in the assay with Aromatase (Homo sapiens); in assay [14]; in assay [10]; in assay [11]; in [12]; in assay [13]) was “inactive” in each case.
For `C/C=C(/C)C(=O)O[C@H]1C(C)=C2[C@H]([C@@H]1OC(=O)CCCCCCC)[C@@](C)(OC(C)=O)C[C@H](OC(=O)CCC)[C@@]1(O)[C@H]2OC(=O)[C@@]1(C)O`, the results for the Potency in assay [15] and in [4] were 0.246 µM (active) and 8.1 µM (active), respectively. Besides, the Potency entry in [2] and in [5] was “inactive” each time.
On to `Clc1nc(Cl)c(Cl)c(Cl)c1Cl`, for which the Potency entry (with Aromatase (Homo sapiens); in assay [16]; in assay [7]; in assay [10]; in assay [11]; in [12]) was “inactive” in each case. The Potency entry in [13] is “inactive”.
Consider `O=S1(=O)N(CCN2CC=C(c3c[nH]c4cc(F)ccc34)CC2)c2cccc3c2N1CCC3`, for which the Potency entry in assay [2] and in [5] was “inactive” throughout. Besides, the Potency in assay [3] was 23.7 µM (active).
`C[N+]1(C)[C@@H]2CC(OC(=O)[C@H](CO)c3ccccc3)C[C@H]1[C@@H]1O[C@@H]12` (some centres not stated): the Potency entry in assay [17], in assay [18], in assay [10], in assay [11], in [12] and in [13] was “inactive” each time.
`CC(C)(C)c1cc(C=C(C#N)C#N)cc(C(C)(C)C)c1O`: the Potency entry in [2] and in assay [5] was “inactive” in each case. In assay [3], the Potency was 0.181 µM (active).

The values above are taken from PubChem BioAssay (Tox21).
